Most compounds without a hit are left out; they make up all but 0.9% or so of the library.
SRC3 TRFRET art – flags TR-FRET format artefacts in PPARgamma SRC-3 recruitment agonist screen; TR-FRET artefact counter-screen, PPARgamma/SRC-3 format; active compounds read high; TR-FRET ratio at 8 µM; 0.39% of 99,000 active; in the data active means TR-FRET ratio above about 2000
SRC1 TRFRET art – TR-FRET artefact, counter-screen to PPARgamma/SRC-1 agonist assay; TR-FRET detection artefact counter-screen, emission ratio; active compounds read high; TR-FRET ratio at 8 µM; 0.34% of 99,000 active; in the data active means TR-FRET ratio above about 2300
TR-FRET SRC-2 ct – TR-FRET artefact, counter-screen to PPARgamma/SRC-2 agonist assay; active compounds read high; TR-FRET ratio at 8 µM; 0.4% of 200,000 active; AID 1049; in the data active means TR-FRET ratio above about 2000
PPARg SRC-3 ag – promotes SRC-3 coactivator recruitment by human PPARgamma; biochemical PPARgamma/SRC-3 coactivator recruitment assay; activation, % at 8 µM; 0.26% of 200,000 active; AID 731; in the data active means activation above about 23%
Target sequence (P37231 whole entry, looked up): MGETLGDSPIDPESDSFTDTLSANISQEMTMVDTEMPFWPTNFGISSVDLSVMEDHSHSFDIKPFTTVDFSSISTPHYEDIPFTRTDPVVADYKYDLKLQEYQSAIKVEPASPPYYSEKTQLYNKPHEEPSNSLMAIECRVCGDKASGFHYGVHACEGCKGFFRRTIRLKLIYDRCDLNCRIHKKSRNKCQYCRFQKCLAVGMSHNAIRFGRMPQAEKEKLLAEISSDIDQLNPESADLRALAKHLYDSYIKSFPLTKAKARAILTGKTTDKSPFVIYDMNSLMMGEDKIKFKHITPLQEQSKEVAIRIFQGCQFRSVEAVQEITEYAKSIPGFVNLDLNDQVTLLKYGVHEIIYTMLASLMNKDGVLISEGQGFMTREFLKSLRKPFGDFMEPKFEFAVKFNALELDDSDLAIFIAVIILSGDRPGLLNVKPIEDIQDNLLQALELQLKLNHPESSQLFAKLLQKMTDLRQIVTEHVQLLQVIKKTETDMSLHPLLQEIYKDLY
PPARg SRC-1 ag – PPARgamma-driven SRC-1 recruitment agonism | P37231 | AID 631 | 0.41% of 200,000 active | PPARgamma-SRC-1 coactivator recruitment biochemical assay | activation, % at 8 µM; in the data active means activation above about 19%
PPARg SRC-2 ag – agonists of SRC-2 recruitment by human PPARgamma; AID 1032; 0.34% of 200,000 active; activation, % at 8 µM; P37231; PPARgamma LBD-SRC-2 recruitment, biochemical
PPARg SRC2 ag – human PPARgamma SRC-2 recruitment agonism, confirmation; shares compounds with PPARg SRC-3 ag; biochemical SRC-2 recruitment by PPARgamma; activation, % at 8 µM; 52% of 790 active; AID 1297
PPARg SRC1 conf – confirmation of agonists of SRC-1 recruitment by human PPARgamma. shares compounds with PPARg SRC-3 ag. PPARgamma–SRC-1 coactivator recruitment biochemical assay. 43% of 790 active. activation, % at 8 µM. AID 1300; in the data active means activation above about 20%
PPARg SRC3 conf – confirmation of agonists of SRC-3 recruitment by human PPARgamma; shares compounds with PPARg SRC-3 ag; biochemical PPARgamma-SRC-3 coactivator recruitment, agonist mode; activation, % at 8 µM; 29% of 790 active; in the data active means activation above about 24%
Of the large screens only hits and unclear results are named; the others gave an inactive call (follow-up assays come after a bar, where shown). Unless noted, no stated cut-off is given here; in the data, active means activation above about 22%; inactive means the rest.

CN1/C(=C\C(=O)COC(=O)CNC(=O)c2ccccc2F)C(C)(C)c2ccccc21	none
COc1cc(/C=C(\C#N)C(=O)Nc2cccc3ncccc23)cc(OC)c1OC	PPARg SRC-3 ag 24 | PPARg SRC2 ag inactive | PPARg SRC1 conf inactive | PPARg SRC3 conf inactive
Nc1nc(SCC(=O)NCCC(c2ccccc2)c2ccccc2)n[nH]1	none (no result: SRC3 TRFRET art, SRC1 TRFRET art)
CC(=O)c1cccc(S(=O)(=O)N(CCCO)Cc2cc3ccc(C)cc3[nH]c2=O)c1	none (no result: SRC3 TRFRET art, SRC1 TRFRET art)
CCCC1=C(C(=O)OCC)C(c2ccncc2)n2ncnc2N1 (configuration not stated)	none (no result: SRC3 TRFRET art, SRC1 TRFRET art)
COc1ccc(-c2csc3[nH]c(=S)n(-c4ccccc4)c(=O)c23)cc1OC	SRC3 TRFRET art 2099, SRC1 TRFRET art 2467, TR-FRET SRC-2 ct 2183, PPARg SRC-2 ag 25 | PPARg SRC2 ag inactive | PPARg SRC1 conf inactive | PPARg SRC3 conf inactive
CCc1cc(OCCOCCN(C)C)ccc1Cl	none
CCc1cc2cc(C(=O)Nc3ccc(F)cc3)sc2s1	TR-FRET SRC-2 ct 2237, PPARg SRC-2 ag 39 (no result: SRC3 TRFRET art, SRC1 TRFRET art) | PPARg SRC2 ag 25 | PPARg SRC1 conf inactive | PPARg SRC3 conf inactive
CCCCCc1c(O)nc(SCC(=O)O)[nH]c1=O	none (no result: SRC3 TRFRET art, SRC1 TRFRET art)
CCOC(=O)c1c(NC(=O)C2=C(C)NC(=S)NC2c2ccc(F)cc2)sc(C)c1C (configuration not stated)	none
Cc1ccc(C2C(C#N)=C(N)SC(N)=C2C#N)cc1	none (no result: SRC3 TRFRET art, SRC1 TRFRET art)
O=C(O)CCc1ccc(-c2ccc(Br)cc2)o1	TR-FRET SRC-2 ct 2456, PPARg SRC-3 ag 62, PPARg SRC-1 ag 28, PPARg SRC-2 ag 42 (no result: SRC3 TRFRET art, SRC1 TRFRET art) | PPARg SRC2 ag 26 | PPARg SRC1 conf inactive | PPARg SRC3 conf inactive
O=C(Nc1ccncc1)c1cncc(Br)c1	none (no result: SRC3 TRFRET art, SRC1 TRFRET art)
O=C(COC(=O)c1ccccc1NC(=O)c1ccco1)NC1CCS(=O)(=O)C1 (configuration not stated)	none
COc1ccc(N=Cc2sc(O)c3ccccc23)cc1	PPARg SRC-3 ag 26, PPARg SRC-1 ag 22, PPARg SRC-2 ag 28 (no result: SRC3 TRFRET art, SRC1 TRFRET art) | PPARg SRC2 ag inactive | PPARg SRC1 conf inactive | PPARg SRC3 conf inactive
Fc1ccc(Nc2nc(N/N=C/c3ccco3)nc(N3CCCCC3)n2)cc1	none
CC(=O)N=c1sc2nc3ccccc3nc2n1N(C(C)=O)C(C)=O	SRC1 TRFRET art 2476, PPARg SRC-2 ag 26 | PPARg SRC2 ag 44 | PPARg SRC1 conf 31 | PPARg SRC3 conf 29
C=CCSC1=Nc2cc(OC)c(OC)cc2C2=NC(=O)CN12	PPARg SRC-1 ag 21 | PPARg SRC2 ag 29 | PPARg SRC1 conf inactive | PPARg SRC3 conf inactive
Cc1ccccc1-c1n[nH]c(=S)o1	TR-FRET SRC-2 ct 3075, PPARg SRC-3 ag 79.2, PPARg SRC-1 ag 46.1, PPARg SRC-2 ag 67.5 (no result: SRC3 TRFRET art, SRC1 TRFRET art) | PPARg SRC2 ag 49.9 | PPARg SRC1 conf 33.5 | PPARg SRC3 conf 35.6
COc1cccc2cc(C(=O)C3=C(O)C(=O)N(Cc4ccco4)C3c3cccnc3)oc12 (configuration not stated)	TR-FRET SRC-2 ct 2226, PPARg SRC-3 ag 40, PPARg SRC-1 ag 27, PPARg SRC-2 ag 26 (no result: SRC3 TRFRET art, SRC1 TRFRET art) | PPARg SRC2 ag 23 | PPARg SRC1 conf inactive | PPARg SRC3 conf inactive
O=C(Cc1cccs1)NCCSc1c(-c2ccc(Cl)cc2)[nH]c2ccccc12	SRC3 TRFRET art 7221, SRC1 TRFRET art 3752, TR-FRET SRC-2 ct 5424, PPARg SRC-3 ag 54, PPARg SRC-1 ag 28 | PPARg SRC2 ag 26 | PPARg SRC1 conf 32 | PPARg SRC3 conf 41
COc1ccc(C(=O)NCCSc2ccccc2)cc1	none
CCc1nnc(NS(=O)(=O)c2ccc(N/C=C\C(=O)c3cccc4ccccc34)cc2)s1	PPARg SRC-3 ag 48, PPARg SRC-1 ag 23, PPARg SRC-2 ag 24 | PPARg SRC2 ag 23 | PPARg SRC1 conf 22 | PPARg SRC3 conf 41
CCCCOC(=O)C(C)Nc1n[nH]c(=O)[nH]c1=O (configuration not stated)	none (no result: SRC3 TRFRET art, SRC1 TRFRET art)
O=C(N/N=C/c1sc(N2CCOCC2)nc1-c1ccccc1)c1ccccc1O	none

From PubChem
